The text below walks through data of ChEMBL document CHEMBL3988442, “University of Dundee, Small-Polar-MMV Screening Library” (2021).

SMILES strings stand for the structures. For part of these data: Measured potencies and affinities stand elsewhere.

Design in all cases: scale not given: direction of the effect not stated beside the values
The target of test [1] is Protein translocase subunit SecA (Escherichia coli (strain K12)) (UniProt P10408). The experiment in a line: Assay to Identify E. coli SecA ATPase Inhibitors. It counts as functional. Conditions: 30 µM.
Sequence of Protein translocase subunit SecA (Escherichia coli (strain K12)) (P10408 whole entry): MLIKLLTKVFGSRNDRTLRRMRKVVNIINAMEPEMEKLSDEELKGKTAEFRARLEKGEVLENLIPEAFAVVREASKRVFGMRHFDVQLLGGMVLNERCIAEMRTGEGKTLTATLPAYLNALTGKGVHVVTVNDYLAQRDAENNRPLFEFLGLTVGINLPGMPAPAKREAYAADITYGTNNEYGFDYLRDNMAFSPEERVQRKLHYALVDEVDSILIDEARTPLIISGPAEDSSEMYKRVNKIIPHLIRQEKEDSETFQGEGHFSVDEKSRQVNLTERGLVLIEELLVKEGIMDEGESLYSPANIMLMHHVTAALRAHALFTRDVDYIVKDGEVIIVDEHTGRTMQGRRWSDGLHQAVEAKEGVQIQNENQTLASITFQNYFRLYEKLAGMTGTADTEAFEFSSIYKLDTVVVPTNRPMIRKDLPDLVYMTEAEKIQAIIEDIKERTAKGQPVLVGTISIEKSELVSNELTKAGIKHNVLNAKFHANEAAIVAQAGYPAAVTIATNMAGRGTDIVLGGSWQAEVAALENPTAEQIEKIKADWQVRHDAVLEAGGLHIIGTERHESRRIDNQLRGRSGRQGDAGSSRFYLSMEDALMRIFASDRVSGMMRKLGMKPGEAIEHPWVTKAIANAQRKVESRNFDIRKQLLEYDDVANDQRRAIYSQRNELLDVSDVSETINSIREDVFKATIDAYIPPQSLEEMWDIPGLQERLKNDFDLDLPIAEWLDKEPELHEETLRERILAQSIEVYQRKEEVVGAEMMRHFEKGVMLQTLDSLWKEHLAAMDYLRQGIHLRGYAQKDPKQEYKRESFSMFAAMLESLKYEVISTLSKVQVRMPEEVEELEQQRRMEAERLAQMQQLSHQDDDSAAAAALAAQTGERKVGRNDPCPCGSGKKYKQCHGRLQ
Test [2] deals with T1, Ubiquitin-activating enzyme e1, putative (Leishmania donovani (strain BPK282A1)) (UniProt E9BSI1).
T1 sequence (whole entry): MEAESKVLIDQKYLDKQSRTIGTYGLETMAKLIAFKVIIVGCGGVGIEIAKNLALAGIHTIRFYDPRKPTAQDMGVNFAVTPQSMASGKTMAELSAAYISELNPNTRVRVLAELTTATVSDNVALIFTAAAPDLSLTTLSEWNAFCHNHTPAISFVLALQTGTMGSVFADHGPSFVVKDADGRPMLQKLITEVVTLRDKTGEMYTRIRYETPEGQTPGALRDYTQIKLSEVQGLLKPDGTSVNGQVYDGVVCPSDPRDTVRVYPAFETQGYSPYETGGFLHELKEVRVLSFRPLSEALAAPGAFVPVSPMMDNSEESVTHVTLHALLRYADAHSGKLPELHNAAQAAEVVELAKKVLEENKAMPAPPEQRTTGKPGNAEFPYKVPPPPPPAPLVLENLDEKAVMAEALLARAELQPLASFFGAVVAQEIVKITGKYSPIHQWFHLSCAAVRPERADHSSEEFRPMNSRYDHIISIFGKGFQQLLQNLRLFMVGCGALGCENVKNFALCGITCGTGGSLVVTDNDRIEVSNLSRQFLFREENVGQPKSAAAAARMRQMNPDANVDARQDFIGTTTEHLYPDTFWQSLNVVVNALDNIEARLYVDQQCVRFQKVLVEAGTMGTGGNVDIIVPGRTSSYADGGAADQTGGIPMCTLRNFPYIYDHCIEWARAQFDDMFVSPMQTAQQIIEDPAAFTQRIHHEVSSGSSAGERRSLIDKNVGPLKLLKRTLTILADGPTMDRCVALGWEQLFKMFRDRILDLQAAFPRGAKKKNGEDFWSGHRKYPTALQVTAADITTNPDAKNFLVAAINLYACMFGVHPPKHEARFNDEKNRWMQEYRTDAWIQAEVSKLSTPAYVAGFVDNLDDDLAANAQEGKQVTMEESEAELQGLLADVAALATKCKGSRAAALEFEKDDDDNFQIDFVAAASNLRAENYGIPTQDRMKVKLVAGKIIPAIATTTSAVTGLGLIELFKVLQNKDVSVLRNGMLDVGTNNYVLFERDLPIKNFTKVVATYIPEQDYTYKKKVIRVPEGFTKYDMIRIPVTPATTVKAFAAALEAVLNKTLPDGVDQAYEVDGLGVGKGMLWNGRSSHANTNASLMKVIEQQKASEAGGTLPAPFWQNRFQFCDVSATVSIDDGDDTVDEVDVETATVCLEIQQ
Kind of test: Leishmania donovani Ubiquitin Activating Enzyme (LdE1). It counts as functional. Conditions: 30 µM.

Test [3] concerns the target Sialic acid-binding Ig-like lectin 9 (Homo sapiens) (UniProt Q9Y336). Kind of test: Hs-Siglec9 ALPHAscreen SOP 20170721. Particulars: 10 µM.
The next test has as its system Trypanosoma cruzi. Kind of test: Trypanosoma cruzi phosphomannomutase and mannose-1-phosphate guanylyltransferase assay. It counts as functional. Conditions: 10 µM.
Test [4] concerns the target T2, Arginase-2, mitochondrial (Homo sapiens) (UniProt P78540).
T2 sequence (whole entry): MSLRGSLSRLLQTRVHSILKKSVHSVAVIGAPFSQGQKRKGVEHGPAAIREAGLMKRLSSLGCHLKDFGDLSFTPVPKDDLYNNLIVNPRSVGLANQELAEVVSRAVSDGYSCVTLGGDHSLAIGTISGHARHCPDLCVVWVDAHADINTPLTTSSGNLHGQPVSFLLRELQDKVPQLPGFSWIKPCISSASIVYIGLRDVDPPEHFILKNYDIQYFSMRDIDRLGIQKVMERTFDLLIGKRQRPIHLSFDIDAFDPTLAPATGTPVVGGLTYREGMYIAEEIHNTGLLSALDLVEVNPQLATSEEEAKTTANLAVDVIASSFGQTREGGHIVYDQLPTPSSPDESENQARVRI
The experiment in a line: in vitro enzyme assay to detect the production of urea directly proportional to the activity of Arginase II. Note: in the data most compounds retested in dose-response had high values. It counts as functional. Particulars: 33.3 µM.

For test [5], the target named is T3, Proteasome subunit beta (Trypanosoma cruzi) (UniProt O96673).
T3 sequence (whole entry): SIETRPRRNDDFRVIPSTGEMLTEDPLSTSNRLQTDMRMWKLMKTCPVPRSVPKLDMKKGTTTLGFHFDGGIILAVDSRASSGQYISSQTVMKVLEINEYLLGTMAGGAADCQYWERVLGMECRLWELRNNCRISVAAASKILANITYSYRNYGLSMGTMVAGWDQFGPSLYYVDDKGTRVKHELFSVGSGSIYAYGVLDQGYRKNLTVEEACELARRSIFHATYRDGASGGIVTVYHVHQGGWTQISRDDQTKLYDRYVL
The experiment in a line: Trypanosoma cruzi proteasome chymotrypsin-like activity (TcProtChymo) assay. Note: in the data most compounds retested in dose-response had high values. It counts as functional. Conditions: 9.37 µM.

The species named for a further test is Homo sapiens. Kind of test: To identify inhibition of the IFN signalling (Jak-Stat) pathway via expression of an eGFP reporter gene under the control of an IFN-stimulated response element (ISRE) containing MxA promoter. It counts as functional. Particulars: 30 µM.
In test [6] the target is T4, Tyrosyl-tRNA synthetase, putative (Trypanosoma cruzi (strain CL Brener)) (UniProt Q4DSP6).
T4 sequence (whole entry): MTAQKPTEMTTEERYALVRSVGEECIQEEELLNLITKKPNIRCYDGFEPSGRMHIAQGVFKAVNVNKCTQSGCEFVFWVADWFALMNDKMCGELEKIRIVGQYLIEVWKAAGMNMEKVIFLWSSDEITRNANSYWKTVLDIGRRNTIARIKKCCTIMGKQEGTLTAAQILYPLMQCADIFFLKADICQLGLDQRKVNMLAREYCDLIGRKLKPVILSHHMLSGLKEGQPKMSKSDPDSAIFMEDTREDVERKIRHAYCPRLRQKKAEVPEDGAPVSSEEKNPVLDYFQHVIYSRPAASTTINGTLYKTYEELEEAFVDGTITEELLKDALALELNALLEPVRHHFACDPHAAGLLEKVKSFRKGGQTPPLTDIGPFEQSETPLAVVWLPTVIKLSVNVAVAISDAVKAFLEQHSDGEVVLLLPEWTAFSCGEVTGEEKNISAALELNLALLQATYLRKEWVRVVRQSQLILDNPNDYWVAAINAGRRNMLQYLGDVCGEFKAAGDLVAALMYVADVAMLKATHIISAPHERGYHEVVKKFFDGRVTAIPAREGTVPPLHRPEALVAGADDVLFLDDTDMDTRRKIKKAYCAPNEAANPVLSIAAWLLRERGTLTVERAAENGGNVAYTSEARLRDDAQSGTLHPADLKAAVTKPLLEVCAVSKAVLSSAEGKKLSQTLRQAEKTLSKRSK
Kind of test: Trypanosoma cruzi tyrosyl tRNA synthetase (TcYRS) _High Tyrosine SOP. Note: in the data most compounds retested in dose-response had high values. Conditions: 30 µM. It counts as functional.

The target in test [7] is T4, Tyrosyl-tRNA synthetase, putative (Trypanosoma cruzi (strain CL Brener)). The experiment in a line: Trypanosoma cruzi tyrosyl tRNA synthetase (TcYRS) SOP. It counts as functional. Conditions: 30 µM.
Test [8] addresses Chromo domain-containing protein 1 (Saccharomyces cerevisiae (strain ATCC 204508 / S288c) (Baker's yeast)) (UniProt P32657). The experiment in a line: ScCHD-1 Enzyme Inhibition Assay. Note: in the data most compounds retested in dose-response had high values. It counts as functional. Conditions: 30 µM.

Sequence of Chromo domain-containing protein 1 (Saccharomyces cerevisiae (strain ATCC 204508 / S288c) (Baker's yeast)) (P32657 whole entry, the tested form may be a part): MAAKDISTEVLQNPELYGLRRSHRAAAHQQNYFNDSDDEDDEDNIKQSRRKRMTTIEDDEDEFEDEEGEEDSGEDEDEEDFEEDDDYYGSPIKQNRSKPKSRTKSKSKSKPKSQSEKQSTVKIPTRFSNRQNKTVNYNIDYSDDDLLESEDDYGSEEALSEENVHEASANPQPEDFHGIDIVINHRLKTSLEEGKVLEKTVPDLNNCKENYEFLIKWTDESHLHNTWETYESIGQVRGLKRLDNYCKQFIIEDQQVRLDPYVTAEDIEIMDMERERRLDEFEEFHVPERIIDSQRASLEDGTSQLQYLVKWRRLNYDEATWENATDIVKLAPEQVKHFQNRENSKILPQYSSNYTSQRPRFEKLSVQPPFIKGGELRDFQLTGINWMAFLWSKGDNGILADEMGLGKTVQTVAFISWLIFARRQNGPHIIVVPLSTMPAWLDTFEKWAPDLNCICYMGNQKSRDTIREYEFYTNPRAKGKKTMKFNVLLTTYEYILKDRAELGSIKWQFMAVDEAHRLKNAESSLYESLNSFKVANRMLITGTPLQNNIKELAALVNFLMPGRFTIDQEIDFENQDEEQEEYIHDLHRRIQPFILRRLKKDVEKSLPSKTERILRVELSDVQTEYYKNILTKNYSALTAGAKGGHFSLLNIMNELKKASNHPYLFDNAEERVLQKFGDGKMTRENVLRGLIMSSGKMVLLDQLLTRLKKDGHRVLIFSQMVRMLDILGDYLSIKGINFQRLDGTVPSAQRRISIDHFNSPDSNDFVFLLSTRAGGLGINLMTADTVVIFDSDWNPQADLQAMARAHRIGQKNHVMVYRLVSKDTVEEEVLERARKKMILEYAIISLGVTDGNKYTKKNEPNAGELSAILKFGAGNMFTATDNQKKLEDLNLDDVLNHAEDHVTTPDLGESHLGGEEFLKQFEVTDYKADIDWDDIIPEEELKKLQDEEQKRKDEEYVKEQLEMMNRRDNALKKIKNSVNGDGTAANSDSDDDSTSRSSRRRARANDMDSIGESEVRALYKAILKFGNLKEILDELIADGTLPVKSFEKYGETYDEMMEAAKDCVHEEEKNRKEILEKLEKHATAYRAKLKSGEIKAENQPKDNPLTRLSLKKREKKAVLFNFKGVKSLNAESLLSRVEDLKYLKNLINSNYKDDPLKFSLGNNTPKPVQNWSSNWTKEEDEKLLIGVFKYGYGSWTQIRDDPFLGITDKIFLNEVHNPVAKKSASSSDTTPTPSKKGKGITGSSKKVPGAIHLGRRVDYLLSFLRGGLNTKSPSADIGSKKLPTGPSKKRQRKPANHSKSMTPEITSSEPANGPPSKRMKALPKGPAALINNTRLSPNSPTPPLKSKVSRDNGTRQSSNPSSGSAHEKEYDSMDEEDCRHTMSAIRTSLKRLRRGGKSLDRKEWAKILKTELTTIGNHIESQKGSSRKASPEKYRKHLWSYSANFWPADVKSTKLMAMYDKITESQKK
Sequence of Sialic acid-binding Ig-like lectin 9 (Homo sapiens) (Q9Y336 whole entry): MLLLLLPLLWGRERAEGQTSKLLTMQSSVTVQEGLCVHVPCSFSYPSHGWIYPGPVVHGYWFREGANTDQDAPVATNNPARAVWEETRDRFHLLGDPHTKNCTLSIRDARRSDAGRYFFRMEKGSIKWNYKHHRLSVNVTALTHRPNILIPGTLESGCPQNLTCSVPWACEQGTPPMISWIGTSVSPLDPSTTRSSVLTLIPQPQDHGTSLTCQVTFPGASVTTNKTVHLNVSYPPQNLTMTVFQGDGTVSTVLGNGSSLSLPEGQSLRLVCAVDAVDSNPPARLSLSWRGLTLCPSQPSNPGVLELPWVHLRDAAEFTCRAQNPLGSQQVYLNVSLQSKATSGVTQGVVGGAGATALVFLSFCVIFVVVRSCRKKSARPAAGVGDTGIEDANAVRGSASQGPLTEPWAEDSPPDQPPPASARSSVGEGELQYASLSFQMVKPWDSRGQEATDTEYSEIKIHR

As for `Cc1ccc(OC2(C(=O)O)CCN(C(=O)c3nc(C)oc3C)CC2)cn1`, the Percent Effect in [1] was -6.7%; in test [2], 0%; in test [3], -0.0712%; in the test with Trypanosoma cruzi, 4.17%; in test [4] it was 1.05%; in test [5], -1.2%. Also, the Percent Effect in the test listed under Homo sapiens is -9.04%; in test [6], 2.66%; in test [7] it was 4.88%; in test [8], 1.11%.

Consider `Cc1cc(C)n(CC2CCCN2CCCS(N)(=O)=O)n1` (stereo not given), for which the Percent Effect is -1.45% in test [1]; 10.3% in test [2]; -5.77% in test [3]; 7.61% in the test with Trypanosoma cruzi; 4.1% in [4]; 18.3% in [5]. In addition, the Percent Effect in the test filed under Homo sapiens was 20.4%; in [6], 3.35%; in test [7] it was 18.1%; in test [8], -2.57%.

Turning to `CCCn1[nH]cc/c1=N\C(=O)CN1CCOC(Cn2cc(C)cn2)C1` (stereo not given), the Percent Effect is -8.16% in test [1]; 5.33% in test [2]; 3.2% in test [3]; 3.61% with Trypanosoma cruzi; 0.444% in test [4]; 5.85% in test [5]. In addition, the Percent Effect in the test filed under Homo sapiens is -3.75%; in test [6] it was 2.63%; in [7], 7.69%; in test [8] it was -5.89%.

For `CCN(CC1CCOC1)C(=O)Nc1ccc(N2CCCC2)nc1` (stereo not given), the Percent Effect in test [1] was -6.5%; in test [2] it was 12.8%; in test [3], -1.33%; in the test on Trypanosoma cruzi, 5.35%; in test [4], 2.87%; in test [5], 14.2%. Further, the Percent Effect in the test listed under Homo sapiens was 10.2%; in test [6], 7.18%; in test [7] it was 18.1%; in test [8], -10.3%.

Turning to `C1CC(CN2CCOCC3(CCN(C4CCOCC4)C3)C2)CCO1` (stereo not given), the Percent Effect is -5.96% in [1]; 9.09% in test [2]; -7.57% in test [3]; 6.13% in the test on Trypanosoma cruzi; -6.88% in [4]; 13.7% in [5]. The Percent Effect in the test filed under Homo sapiens is 3.41%; in [6] it was 6.84%; in test [7], 10.3%; in [8] it was 0.2%.

Consider `O=S(=O)(N1CCCC1)N1CCCCC1CCc1ccccc1` (stereo not given), for which the Percent Effect in [1] was -6.97%; in test [2], 0%; in [3] it was -0.69%; in the test on Trypanosoma cruzi it was -3.59%; in [4], -1.05%; in test [5] it was 13%. In addition, the Percent Effect in the test listed under Homo sapiens is 25.4%; in [6] it was -3.72%; in [7] it was -4.88%; in test [8] it was -0.676%.

Take `CC(=O)N1CCCC1c1cc(N2CCN(C3CCCC3)CC2)cc(C)n1` (stereo not given): the Percent Effect in [1] was -0.907%; in test [2], 17.3%; in test [3] it was -8.17%; with Trypanosoma cruzi, -2.96%; in [4], 1.33%; in [5] it was 7.22%. Also, the Percent Effect is 6.74% in the test listed under Homo sapiens, 4.23% in [6], 15% in test [7] and -23.3% in test [8].

Consider `CCn1c(CN2CCCC2)nnc1C1CCN(Cc2ccc(C)o2)CC1`, for which the Percent Effect was -1.86% in test [1]; 0% in test [2]; 4.03% in [3]; 6.89% in the test with Trypanosoma cruzi; 13.6% in test [4]; 13.9% in [5]. Further, the Percent Effect was 2.8% in the test filed under Homo sapiens, 6.92% in [6], 19.5% in test [7] and -6.17% in [8].

With `CCN(C)c1ncnc2c1CCN(Cc1ccoc1)CC2`, the Percent Effect in [1] was -6.65%; in test [2], 19.5%; in test [3], -3.79%; with Trypanosoma cruzi it was 8.86%; in test [4], -7.69%; in [5] it was 18.8%. Besides, the Percent Effect in the test filed under Homo sapiens was -6.57%; in test [6], 3.68%; in test [7] it was 15.4%; in test [8], -1.25%.

On to `COc1ccc(C(=O)N2C[C@@H](CN3CCOCC3)[C@@H](CO)C2)c(C)c1`, for which the Percent Effect in [1] is -3.12%; in test [2], 0%; in test [3] it was 14.3%; in the test on Trypanosoma cruzi, 7.47%; in [4], 6.64%; in test [5], 1.71%. Further, the Percent Effect in the test listed under Homo sapiens is -27.6%; in [6], 1.6%; in test [7], 9.76%; in test [8], -1.95%.

Regarding `O=C(Cc1cccs1)N1CC[C@H]2[C@@H]1CCC(=O)N2c1cccnc1`, the Percent Effect is -2.81% in test [1]; 29.9% in [2]; -3.71% in test [3]; -1.31% with Trypanosoma cruzi; 1.37% in test [4]; 16.1% in test [5]. Further, the Percent Effect was -2.71% in the test listed under Homo sapiens, 3.87% in test [6], 7.5% in test [7] and -11% in test [8].

In the case of `COCCN1CCCC1c1nccnc1Nc1nc(C)cs1` (stereo not given), the Percent Effect in test [1] is -2.72%; in test [2], 12%; in [3], 5.33%; in the test with Trypanosoma cruzi, -2.56%; in test [4], 3.98%; in test [5], 7.55%. Further, the Percent Effect is 21.3% in the test listed under Homo sapiens, 9.52% in test [6], 15% in test [7] and -24.9% in test [8].
